The source of these data is PubChem BioAssay (NCATS).

Records with an inconclusive call do not appear. Active and inactive are the calls of the source. Calls follow the shape of the dose curve; as a rule, active = well fitted curve in either direction with a large enough effect (not every such curve was filed as active); inconclusive = small, poorly fitted or top-dose-only effect, or another doubt; inactive = flat fitted curve, though single readings scatter. Starred links: 1 amine or outer side, 2 acyl side, 3 side chain; linkers in the order of their positions; H or OH if unused. Positions of bridges follow the written chain, without caps; N, C: chain ends. Non-standard residues stand in square brackets, D forms with d. Residues, ends and D or L forms follow the SMILES beside them. *: point of attachment. X1 = NC1=N[C@@H](O)C[C@@H]([C@@H](N[*:1])C(=O)[*:2])N1; ΔAla(Z-3-ureido) = NC(=O)N/C=C(\N)C(=O)O; β3hOrn = NCCC[C@H](N)CC(=O)*; Dap = NC[C@H](N)C(=O)O

This assay is described as follows: AP1 Signaling Pathway (AID 357).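 Also: ME-180 reporter cells stimulated with EGF at its EC50 level.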 Conditions: ME-180 (cervical carcinoma) AP-1-bla reporter, EGF-induced, beta-lactamase ratio, 5 h; series mostly up to 17.2 µM. An outline of the steps: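 AP-1-bla ME-180 cells, Opti-MEM + 0.5% dialyzed FBS, plated overnight 37 °C. Cpd titration + EC50 EGF, 5 h 37 °C. CCF4 2.5 h RT; ex 405, em 460/530 ratio → %activity, AC50.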
For the compound `CC[C@]1(c2ccccc2)NC(=O)N(C)C1=O`, the result was inactive.

Turning to `CN1CCO[C@H](c2ccccc2)c2ccccc2C1`, the result was inactive.

Regarding `C[C@H](CCC(=O)O)[C@H]1CC[C@@H]2[C@@H]3[C@@H](O)C[C@H]4C[C@@H](O)CC[C@@]4(C)[C@H]3CC[C@@]21C`, the outcome was inactive.

`C=CCO[C@@H](Cn1ccnc1)c1ccc(Cl)cc1Cl`: the outcome was inactive.

Turning to `CN(C/C=C\c1ccccc1)Cc1cccc2ccccc12`, the result was inactive.

`CC(C)(CO)[C@H](O)C(=O)NCCC(=O)O`: the result was inactive.

Take `C[N+]1(C)CC[C@@H](OC(=O)[C@@](O)(c2ccccc2)C2CCCC2)C1`: the result was inactive.

Take `CCN(CCCCOC(=O)c1ccc(OC)c(OC)c1)[C@@H](C)Cc1ccc(OC)cc1`: the outcome was inactive.

Turning to `O=C(O)c1cc2ccccc2c(Cc2cc3ccccc3c(C(=O)O)c2O)c1O` (tested in a mixture with another compound), the result was inactive.

`C[C@H](NCCC(c1ccccc1)c1ccccc1)c1ccccc1`: the result was inactive.

Take `CCC(=O)OCC(=O)[C@@]1(OC(=O)CC)[C@H](C)C[C@@H]2[C@@H]3[C@H]([C@@H](O)C[C@@]21C)[C@]1(C)C=CC(=O)C=C1C[C@@H]3Cl`: the result was inactive.

For `C[C@H](C(=O)O)c1cccc(Oc2ccccc2)c1`, the outcome was inactive.

For `NCCC[C@H](N)CC(=O)N[C@H]1CNC(=O)[C@@H]([C@@H]2C[C@H](O)N=C(N)N2)NC(=O)/C(=C/NC(N)=O)NC(=O)[C@@H](CO)NC(=O)[C@@H](CO)NC1=O` (β3hOrn-[Dap][dS][dS][ΔAla(Z-3-ureido)][X1]; lactam 1-C), the outcome was inactive.
